# The entries come from a sample that favours hits as a whole.
# Pf Dd2 growth: inhibitors of Plasmodium falciparum Dd2 growth; 120,000 compounds, 4.3% hits; AID 1347417; Potency, µM (top dose mostly 28.9 µM), hits mostly inhibitors; P. falciparum Dd2 growth, SYBR Green, 72 h; active = well fitted inhibition curve with a large enough effect; also: nearly all actives have a fitted effect of over 65% in size
#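 Infected erythrocytes (Dd2, 0.3% parasitemia, 2.5% hematocrit final) are added to compound in RPMI-1640/Albumax II medium, grown 72 h at 37C in low oxygen, then lysed with saponin/Triton-X containing SYBR Green and read by fluorescence.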
# A number is an active result; - = inactive; [ ] = another dose, or the depositor's remark.
SMILES,Pf Dd2 growth
c1ccc(OCc2nc(C3CCCNC3)no2)cc1 (configuration not stated),5.6µM
Cc1cc(C)c(Cn2c(C3CC(=O)N(c4ccc(F)cc4)C3)nc3ccccc32)c(C)c1 (configuration not stated),-
Cc1c(C)n(Cc2ccccc2)c2ccc(C(=O)NC(C)c3ccccc3)cc12 (configuration not stated),-
COc1ccc(CN2CCc3oc(C)c(C(=O)NCc4cccnc4)c3C2)cc1,11µM
COc1ccccc1N1CCCc2ncc(C(=O)NCCc3ccccc3)cc21,-
COc1cccc(CN2CC[C@@]3(O)CCNC[C@H]3C2)c1OCCCn1ccnc1,4µM
CCOc1ccc(C(=O)Nc2c(C)nc(Nc3ccccc3)nc2Nc2ccccc2)cc1OCC,13µM
COc1ccc(CN2Cc3[nH]nc(-c4ccccc4OC)c3CC2=O)cc1,-
COc1ccc(NC(=O)c2sc3nc(C(F)(F)F)cc(C)c3c2N)cc1OC,-
CC(Sc1cn(CCNC(=O)c2ccccc2F)c2ccccc12)c1ccccc1 (configuration not stated),-
CN1[C@@H](CCC(=O)N2CCN(c3ccccn3)CC2)CNC(=O)[C@@H]2[C@H]1CCN2Cc1ncc[nH]1,-
Cc1ccc(Cn2c(=O)n(CCCCC(=O)NCc3ccc4c(c3)OCO4)c(=O)c3ccccc32)cc1,-
CCN(CC)C(=O)CCc1c(C)nn(-c2cccc(C)c2)c1Oc1ccccc1,-
CCn1nc(-c2ccc(OC)nc2)nc1N(C)C,-
COCC(=O)NC[C@@H]1C=C(C)[C@H](Cc2nc3ccc(C(=O)OC)cc3[nH]2)C[C@H]1C(C)C,11.2µM
Cc1cnc(NC(=O)c2ccc3c(c2)OCCN(CCC(F)(F)F)C3)s1,-
O=C(CCc1ccccc1)N1CCC(c2noc(-c3cccnc3)n2)C1 (configuration not stated),-[5.79 µM]
Cc1ccc(C2=Nc3ccccc3N(CC(=O)NCc3ccc(Cl)cc3)C(=O)C2)cc1C,-
O=S(=O)(c1ccccc1)N1CCC(Cc2nncn2-c2ccccc2)C1 (configuration not stated),-
COCC(=O)NC[C@H]1OC[C@@H](NC2CCCC2)[C@@H]1O,-
Cc1ccc(NC(=O)C2CCN(S(=O)(=O)c3cccc4nsnc34)CC2)cc1F,-
COCCNC(=O)[C@H]1CN(Cc2ccccc2)C[C@H]1C(=O)O,-
COCC1CN(C)CC12CCN(S(=O)(=O)c1cccs1)CC2 (configuration not stated),3.55µM
COCCNC(=O)c1ccc2c(c1)N(C)C(CC(=O)Nc1ccccc1)CO2 (configuration not stated),-
COc1ccc(Cn2c(C3CCN(C(=O)c4cccc(F)c4)CC3)n[nH]c2=O)cc1,-
SMILES,Pf Dd2 growth
CC(C)NC(=O)C1CCCN(c2ncnc3onc(-c4ccc(F)cc4)c23)C1 (configuration not stated),-
CCOc1ccc(/C=C/c2nc3ccccc3n2S(=O)(=O)c2cccc(Cl)c2)cc1,3.5µM
O=C(C[C@@H]1CCNC[C@@H]1Cc1cc(CSc2ccccc2)on1)NCc1cccnc1,-
COc1cccc(CN2C(=O)c3ccccc3Sc3ccc(C(=O)NCCc4ccc(Cl)cc4)cc32)c1,11µM
Cc1cc(NC(=O)CSc2nc3c([nH]c4ccccc43)c(=O)n2-c2ccccc2F)no1,10µM
COCc1cc(C[C@@H]2CC[C@H](O)[C@@H](CNC(=O)C(C)C)O2)no1,-
COc1ccc(NC(=O)CSC2=Nc3ccccc3C3=NC(CC(=O)NCc4ccco4)C(=O)N23)cc1 (configuration not stated),-
COc1ccccc1OCCNC(=O)CCC[C@H]1NC[C@@H]2C[C@H]1CN(Cc1ccccc1)C2,-
CCN1CCN(CCNC(=O)C2CCCCC(=O)N2Cc2ccccc2)CC1 (configuration not stated),-
Cc1ccc(NCc2cccn2-c2nnc(N3CCC(C(=O)NCCC(C)C)CC3)s2)cc1,-
CCC(=O)N1CCC2(CC1)OCC(C(=O)NC1CC1)N2C(=O)c1cccc(OC)c1 (configuration not stated),-
COCC(=O)N1CCC2(CC1)OC(=O)N(Cc1cccnc1)C2(C)c1ccccc1 (configuration not stated),-
CCCCN(CCCC)CCNC(=O)CN1C(=O)CSc2ccc(S(=O)(=O)N3CCCCC3)cc21,-
Cc1noc(C)c1-c1cc2c(c(-c3cccc(CO)c3)c1)C(=O)N(C)C2=O,-
O=C(C1CC1)N1CCc2cc(Br)cc(S(=O)(=O)N3CCN(c4cccc(Cl)c4)CC3)c21,-
CC(C)NC(=O)[C@H]1CN2CC[C@H]1C[C@@H]2Cn1cc(COc2ccccc2)nn1,-
O=C1NCCCCCN(C(=O)CC2CCCCC2)[C@@H]2C[C@@H](C(=O)N3CCc4ccccc4C3)C[C@H]12,7.08µM
COc1ccc(-c2cc3c(ccn3C)c(C(=O)NCc3c(C)cc(C)[nH]c3=O)n2)cc1,-
CCN(CC)Cc1cnc2c(C(=O)NCCc3cnccn3)cnn2c1,-
COc1ccc(CN2CCN(CC(N)=O)CC2CCO)c(F)c1 (configuration not stated),-
CNC(=O)c1cccn2cncc12,-
O=C(CCCc1nc2ccccc2s1)N1CCc2c(nc3cc(-c4ccccc4)[nH]n3c2=O)C1,-[5.79 µM]
COc1ccc(NC(=O)CC2CCCCN(C)C2=O)c(OC)c1 (configuration not stated),-
O=C(Nc1ccccc1)c1cc2n(n1)CC(c1ccc(Br)cc1)OC2 (configuration not stated),-
CCc1nc(C)sc1CN1CCCn2nc(CCC(=O)O)cc2C1,-
SMILES,Pf Dd2 growth
CCOc1c(Br)cc(C2CC(=O)Nc3cc4c(cc32)OCO4)cc1OC (configuration not stated),3.2µM
COc1ccc(C(=O)N2CCCC(c3nc(-c4cccnc4)no3)CCNC(=O)CC2)c(OC)n1 (configuration not stated),-
CCC(=O)N(C1CCOCC1)C1CCN(S(=O)(=O)c2ccc(F)cc2)CC1,-
O=C(NCC(F)(F)F)C1CCCN1c1nc2ncccc2o1 (configuration not stated),-
Cc1ccc(C)c2c(C)c(C(=O)N3CCCC(O)(CN4CCCC4)C3)[nH]c12 (configuration not stated),11µM
Cc1ccc(NC(=O)c2c3c(nc4ccccc24)C(=O)N(C2CCCCC2)C3)cc1F,-
Cc1cccc(CNC(=O)c2oc3c(c2C)-c2nn(Cc4cccc(Cl)c4)cc2CC3)c1,-
O=C1[C@@H]2C[C@@H](CN2Cc2cccc(Cl)c2)Oc2ccccc2N1CC1CC1,-
COc1ccccc1-c1cnc(NC(=O)C2CCOCC2)c2c1CCO2,-
Cn1nc(-c2ccccc2F)c2cc(C(=O)Nc3cc(F)ccc3F)sc21,-
CN1C(=O)[C@H]2CN(Cc3cccc(Br)c3)C[C@H]2C1=O,-
COCCCn1c(C)cc(C(=O)N2CCCCCCNC(=O)CC2)c1C,-
CCNC(=O)[C@@H]1CCCN1[C@@H](C(=O)NC)c1ccccc1,-
COC(=O)c1ccc(CN2C(=O)[C@@H]3C[C@@H](O)CN3C3(CN(C4CCN(C(C)=O)CC4)C3)C2=O)cc1,-
Cc1ccc(Cn2c(CO)cnc2SCc2ccc(F)cc2)cc1,-
CCOc1ccccc1NS(=O)(=O)c1ccc2[nH]c3c(c2c1)CCCCC3,-

# Source: PubChem (National Center for Advancing Translational Sciences (NCATS))
